Laboratory results taken from PubChem BioAssay (NCI).
This is part of a sample that, as a whole, favours compounds with a hit. Of some 79,000 tested, about 15% had one in any assay. Active and inactive are the calls of the source. No stated cut-off is given here; in the data, active means growth inhibition above about 70%; inactive means the rest.

Key:
[1] = NCI Yeast Anticancer Drug Screen. Data for the rad52 strain (AID 147);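 further: 0% = growth of vehicle-treated control cultures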; details: S. cerevisiae rad52 mutant growth inhibition, hits give high values
Method in brief: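 Growth of repair-deficient yeast cells was compared between compound-treated and vehicle-treated cultures to give percent inhibition.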

[2] = NCI Yeast Anticancer Drug Screen. Data for the wt1 strain (AID 149);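 further: 0% = growth of vehicle-treated wt1 cultures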; details: S. cerevisiae wt1 strain (SPY 50644) growth inhibition, hits give high values
Method in brief: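 wt1 strain grown with compound or vehicle; inhibition taken from the growth difference.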

[3] = NCI Yeast Anticancer Drug Screen. Data for the rad50EPP+ strain (AID 151);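 further: 0% = growth of vehicle-treated control cultures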; details: S. cerevisiae rad50 mutant strain, hits give high values
Method in brief: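 Measured: growth inhibition of rad50EPP+ yeast. Reference: vehicle-treated controls. Screen uses strains with defined genetic alterations in DNA damage repair or cell cycle control.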

[4] = NCI Yeast Anticancer Drug Screen. Data for the mgt1 strain (AID 153); details: S. cerevisiae mgt1 mutant growth inhibition, hits give high values
Method in brief: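 Compounds were applied to mgt1 mutant yeast, and growth was then compared against vehicle-treated control cultures to give percent inhibition.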

[5] = NCI Yeast Anticancer Drug Screen. Data for the rad50 strain (AID 155);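 further: 0% = growth of vehicle-only cultures of the same strain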; details: S. cerevisiae rad50 strain growth inhibition, hits give high values
Method in brief: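 DNA repair mutant yeast, compound exposure, growth read-out; inhibition is taken relative to vehicle.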

[6] = NCI Yeast Anticancer Drug Screen. Data for the mec2-1 strain (AID 157); details: S. cerevisiae mec2-1 strain, hits give high values
Method in brief: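 Compounds were applied to mec2-1 yeast cells. Their growth was then compared with that of vehicle-treated cultures to give growth inhibition.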

[7] = NCI Yeast Anticancer Drug Screen. Data for the rad14 strain (AID 159);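 further: 0% = growth of vehicle-treated control cultures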; details: S. cerevisiae rad14 strain growth inhibition, hits give high values
Method in brief: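 DNA repair-defective yeast, compound-exposed; % growth inhibition derived by comparison with vehicle-treated controls.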

[8] = NCI Yeast Anticancer Drug Screen. Data for the CLN2oe strain (AID 163);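 further: 0% = growth of vehicle-only control cultures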; details: S. cerevisiae CLN2oe strain, hits give high values
Method in brief: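 Cells of an engineered yeast line with disturbed cell-cycle regulation are treated with compound. Inhibition of growth is then calculated relative to the vehicle-treated reference.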

[9] = NCI Yeast Anticancer Drug Screen. Data for the cln2 rad14 strain (AID 165);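 further: 0% = growth equal to vehicle treated cultures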; details: S. cerevisiae cln2 rad14 strain, hits give high values
Method in brief: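 Strain: cln2 rad14 yeast, altered in cell cycle control and DNA damage repair. Read-out: growth inhibition vs vehicle.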

[10] = NCI Yeast Anticancer Drug Screen. Data for the bub3 strain (AID 167); details: S. cerevisiae bub3 mutant strain, hits give high values
Method in brief: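 In this screen, a yeast mutant lacking normal mitotic checkpoint function is challenged with compound. Relative growth versus vehicle gives the inhibition value.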

[11] = NCI Yeast Anticancer Drug Screen. Data for the wt2 strain (AID 169);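 further: 0% = growth of vehicle-treated yeast cultures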; details: S. cerevisiae wt2 strain growth inhibition, hits give high values
Method in brief: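 Growth of compound-treated yeast is measured and expressed as inhibition relative to vehicle-only controls.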

[12] = NCI Yeast Anticancer Drug Screen. Data for the mlh1 strain (AID 171);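 further: 0% = growth of vehicle-treated control cultures of the same strain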; details: S. cerevisiae mlh1 strain growth inhibition, hits give high values
Method in brief: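 Test agents were incubated with yeast bearing a defined DNA damage repair or cell cycle control alteration; values are growth inhibition normalised to vehicle-treated cultures.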

[13] = NCI Yeast Anticancer Drug Screen. Data for the sgs1 strain (AID 173);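 further: 0% = growth of vehicle-only control cultures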; details: S. cerevisiae sgs1 mutant, hits give high values
Method in brief: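 Strain with an altered DNA repair or cell cycle pathway exposed to compound. Growth then measured. Value = inhibition versus vehicle control.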

[14] = NCI Yeast Anticancer Drug Screen. Data for the mlh1 rad18 strain (AID 175); details: S. cerevisiae mlh1 rad18 strain growth inhibition, hits give high values
Method in brief: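 A repair-deficient yeast strain is exposed to test compound, and growth is scored relative to vehicle-treated controls.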

[15] = NCI Yeast Anticancer Drug Screen. Data for the rad18 strain (AID 177); details: S. cerevisiae rad18 mutant growth inhibition, hits give high values
Method in brief: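 DNA-repair-defective yeast; compound treatment; growth inhibition scored against vehicle.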

[16] = at 5.0 µM (retest, dose inferred, filed as 0.5)
[17] = at 50.0 µM (retest, dose inferred, filed as 5.0)

Measured: growth inhibition

CCCCCCCCCCCCCCCCCC(=O)NCCCN(C)C
inactive: [1]; at 1.2 µM -47% | [1]; at 3.7 µM -39% | [1]; at 11.0 µM -44% | [2]; at 1.2 µM -51% | [2]; at 3.7 µM -58% | [2]; at 11.0 µM -56% | [3]; at 1.2 µM -37% | [3]; at 3.7 µM -43% | [3]; at 11.0 µM 33% | [4]; at 1.2 µM -13% | [4]; at 3.7 µM -11% | [4]; at 11.0 µM -19% | [5]; at 1.2 µM -27% | [5]; at 3.7 µM -11% | [5]; [16] 33% | [5]; at 11.0 µM -17% | [6]; at 1.2 µM -31% | [6]; at 3.7 µM -31% | [6]; [16] 50% | [6]; at 11.0 µM -45% | [7]; at 1.2 µM -31% | [7]; at 3.7 µM -29% | [7]; at 11.0 µM -40% | [8]; at 1.2 µM -35% | [8]; at 3.7 µM -37% | [8]; at 11.0 µM -80% | [9]; [16] 17% | [10]; at 1.2 µM 4% | [10]; at 3.7 µM 6% | [10]; [16] 42% | [10]; at 11.0 µM 1% | [11]; at 1.2 µM -29% | [11]; at 3.7 µM -27% | [11]; at 11.0 µM -37% | [12]; at 1.2 µM -21% | [12]; at 3.7 µM -35% | [12]; at 11.0 µM -44% | [13]; at 1.2 µM -5% | [13]; at 3.7 µM -13% | [13]; at 11.0 µM -13% | [14]; [16] 36% | [15]; at 1.2 µM -32% | [15]; at 3.7 µM -32% | [15]; at 11.0 µM -12%
active: [1]; at 33.0 µM 97% | [1]; at 100.0 µM 97% | [2]; at 33.0 µM 98% | [2]; at 100.0 µM 97% | [3]; at 33.0 µM 96% | [3]; at 100.0 µM 96% | [4]; at 33.0 µM 98% | [4]; at 100.0 µM 98% | [5]; at 33.0 µM 94% | [5]; [17] 98% | [5]; at 50.0 µM 92.2% | [5]; at 100.0 µM 96% | [6]; at 33.0 µM 98% | [6]; [17] 98% | [6]; at 50.0 µM 93.8% | [6]; at 100.0 µM 98% | [7]; at 33.0 µM 97% | [7]; at 100.0 µM 97% | [8]; at 33.0 µM 97% | [8]; at 100.0 µM 97% | [9]; [17] 97% | [9]; at 50.0 µM 92% | [10]; at 33.0 µM 98% | [10]; [17] 95% | [10]; at 50.0 µM 92.2% | [10]; at 100.0 µM 98% | [11]; at 33.0 µM 97% | [11]; at 100.0 µM 98% | [12]; at 33.0 µM 97% | [12]; at 100.0 µM 97% | [13]; at 33.0 µM 96% | [13]; at 100.0 µM 97% | [14]; [17] 99% | [14]; at 50.0 µM 92.5% | [15]; at 33.0 µM 97% | [15]; at 100.0 µM 97%

Cc1nc(Nc2ccccc2[N+](=O)[O-])sc1C(=O)CC(=O)C(=O)Nc1c(C(C)C)cccc1C(C)C
inactive: [1]; at 1.2 µM -2% | [1]; at 3.7 µM -2% | [1]; at 11.0 µM -1% | [1]; at 33.0 µM -5% | [1]; at 100.0 µM 1% | [2]; at 1.2 µM 2% | [2]; at 3.7 µM 4% | [2]; at 11.0 µM 3% | [2]; at 33.0 µM 5% | [2]; at 100.0 µM 4% | [3]; at 1.2 µM 5% | [3]; at 3.7 µM 17% | [3]; at 11.0 µM 37% | [3]; at 33.0 µM 50% | [3]; at 100.0 µM 59% | [4]; at 1.2 µM -1% | [4]; at 3.7 µM 0% | [4]; at 11.0 µM 0% | [4]; at 33.0 µM -11% | [4]; at 100.0 µM -1% | [5]; at 1.2 µM -5% | [5]; at 3.7 µM -16% | [5]; [16] 10% | [5]; at 11.0 µM -17% | [5]; at 33.0 µM 2% | [5]; [17] 1% | [5]; at 50.0 µM -1.6% | [5]; at 100.0 µM 3% | [6]; at 1.2 µM 2% | [6]; at 3.7 µM 4%
